Compounds without any hit were thinned out: in the full panel of roughly 83,000, 20% have a hit.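 Note: values are percent growth. 100 is the growth of untreated cells, values between 100 and 0 indicate rising inhibition; between -100 and 0 indicates cell death.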 Values without a mark were called inactive. Activity calls are given as the source filed them. How the source made its calls: active means growth percent below 10; inactive means the rest.

One assay deals with ACHN renal. The experiment in a line: NCI-60 one-dose screen, 48 h (100 = growth as untreated, 0 = no growth, -100 = all killed). Particulars: 10 µM unless noted.
Take `COC(=O)C(Cc1ccccc1)NC(=O)NC(=O)NC(=O)CI` (stereo unspecified): the growth was 75.7%.
Same read-out and setting: to `O=C1CCC(C(=O)NCCNCCNC(=O)C2CCC(=O)N2)N1` (stereo unspecified) belongs 112%; to `C(=N/Nc1ncnc2nc[nH]c12)/c1ccccn1`, 23.4%.
Same read-out and setting: to `CCCCCCCCCCCCCCCCCCOc1ccc(CC(=O)OCC[N+](C)(C)C)cc1` belongs 99.9%; to `COc1ccc([C@H]2c3cc(OC)c(OC)cc3C=C(C=O)C2CO)cc1OC` (stereo partly specified), 57.8%; to `Cc1nn(-c2ccccc2)c(-n2ccnc2)c1/C=N/Nc1nc(-c2ccc(Cl)c(Cl)c2)cs1`, 39.9%.
The same measure, in the same setting: in the case of `Cc1ccc2c(n1)C(=O)C(Cl)=C(Nc1ccccc1C(C)C)C2=O` it was 49.2%; in that of `Cc1cccc2c3c(sc12)C(c1ccc(Cl)cc1)C(C#N)=C(/N=C/c1ccc(Cl)cc1)O3` (stereo unspecified), 25.9%.
On to `Cc1ccc2c(-c3cc(-c4ccccc4)nc(N)c3C#N)cc(=O)oc2c1`, for which the growth was 99.3%.
Still for that read-out and setting: in the case of `Cc1ncc(C(=O)Nc2ccc(CN3CCN(C)CC3)c(C(F)(F)F)c2)cc1C#Cc1ccc(N)nc1` it was -20% (active); in that of `COc1ccc(CN2c3ccccc3Sc3ccccc32)c(F)c1`, 43.4%; in that of `COc1ccc(-c2ncnc3c2ncn3CC#CCCl)cc1`, 52.8%.
Still for that read-out and setting: in the case of `COc1ccc(C(=O)C[C@]2(O)C(=O)Nc3c(Cl)ccc(Cl)c32)cc1` it was 44.5%; in that of `c1ccc2c(-c3nc(-c4c[nH]c5ccncc45)cs3)c[nH]c2c1`, 23.5%; in that of `C=CCNc1ccc2c3c(cccc13)C(=O)N(N1C(=O)c3cccc4cccc(c34)C1=O)C2=O`, 103%.
On the same count and under the same terms, to `N#Cc1c(-c2ccccc2)nc(SCC(=O)Nc2nc(-c3ccc(Cl)cc3)cs2)[nH]c1=O` belongs 103%; to `COc1cc(C(=O)/C=C/c2c(Cl)nc3sccn23)cc(OC)c1OC`, 86.4%; to `COc1ccc(-c2cc(-c3ccc(Cl)cc3)c(C#N)c(=O)n2CCCCCC(=O)Nc2ccccc2N)cc1`, 34.2%.
For `COc1cccc(/C=C2\C=C(c3ccccc3)N(Cc3ccccc3)C2=O)c1`, the growth was 48%.
The same measure, in the same setting: in the case of `CCOC(=O)c1cn2ncnc(Oc3ccc(NC(=O)NCCN(C)C)c(Cl)c3)c2c1C` it was 84.5%; in that of `COc1ccc(N2C(=O)C(Oc3ccccc3)C2c2ccc(C)cc2)cc1` (stereo unspecified), 95.7%.
Same read-out and setting: to `O=[N+]([O-])c1ccc(Cl)c(-c2cc(CCCCO)on2)c1` belongs 101%.
Same read-out and setting: to `COc1cccc2nc3n(c12)C(c1c(F)cccc1F)SC3` (stereo unspecified) belongs 92.7%.
With `Cc1ccc(S(=O)(=O)N/N=C/C2(c3ccccc3)CC2)cc1`, the growth is 109%.

A further assay concerns CAKI-1 renal. The assay is described as above. To be noted: 10 µM unless noted.
`CC(=O)OC[C@H]1OC(Sc2sc(C(=O)c3ccc(C)cc3)c(N)c2-c2nc3ccccc3s2)[C@H](OC(C)=O)[C@@H](OC(C)=O)[C@@H]1OC(C)=O` (stereo partly specified): the growth is 53.7%.
On the same count and under the same terms, in the case of `COC1=C(C)C(=O)c2c(c(CCCl)c3n2CCC3O)C1=O` (stereo unspecified) it was 10.9%; in that of `Oc1ccc(C#CCOc2ccccc2)cc1CNCCN(Cc1ccccn1)Cc1ccccn1`, 28.4%; in that of `CCc1nnc(NC(=O)c2nnn(-c3ccccc3)c2-c2ccco2)s1`, 92.1%.
For `CNc1nc2c(s1)C(c1cccc(F)c1)CC(=O)N2` (stereo unspecified), the growth was 87.6%.
The same measure, in the same setting: in the case of `CC(=O)O.CN1[CH-]N(Cc2ccc(C#N)cc2)c2ccccc21.[Ag+]` it was 104%; in that of `O=C(Nc1ccc(F)cc1F)c1cc(F)ccc1O`, 3.45% (active).
Same read-out and setting: in the case of `CCc1ccc(Oc2c(-c3ccc(OCc4ccc(Cl)cc4)cc3O)nn(C)c2C(F)(F)F)cc1` it was 3.34% (active); in that of `CCC(=O)Nc1ccc(-c2nc(-c3cccc(OC)c3)c(-c3ccnc(Br)c3)[nH]2)cc1`, 57.1%.
As to `CC/C=C\C[C@@H](O)C/C=C1/C(=O)C=C[C@H]1C/C=C\CCCC(=O)OC`, the growth is 17.9%.
For the compound `CC(=O)CC(c1ccccc1)c1c(C)[nH]c2ccccc12` (stereo unspecified), the growth is 77.8%.
`Cc1nc2cnc(N)c(C#Cc3cncc(C(=O)Nc4ccc(CN5CCN(C)CC5)c(C(F)(F)F)c4)c3)c2nc1C`: the growth is -36.4% (active).
In the case of `COc1ccc(-c2nc(NCCO)[nH]c(=O)c2C#N)cc1`, the growth is 101%.
Still for that read-out and setting: in the case of `COc1ccn2c(C(C)=O)cc(C(=O)c3ccc4c(c3)Sc3ccccc3N4)c2c1` it was 15.9%.
On the same count and under the same terms, to `COC(=O)C(Cc1ccccc1)NC(=O)NC(=O)NC(=O)CI` (stereo unspecified) belongs -69.3% (active); to `O=C1CCC(C(=O)NCCNCCNC(=O)C2CCC(=O)N2)N1` (stereo unspecified), 98.8%; to `C(=N/Nc1ncnc2nc[nH]c12)/c1ccccn1`, -25.4% (active).
Same read-out and setting: to `CCCCCCCCCCCCCCCCCCOc1ccc(CC(=O)OCC[N+](C)(C)C)cc1` belongs 90.4%; to `Cc1nn(-c2ccccc2)c(-n2ccnc2)c1/C=N/Nc1nc(-c2ccc(Cl)c(Cl)c2)cs1`, 24.9%; to `Cc1ccc2c(n1)C(=O)C(Cl)=C(Nc1ccccc1C(C)C)C2=O`, 35%.
Regarding `Cc1cccc2c3c(sc12)C(c1ccc(Cl)cc1)C(C#N)=C(/N=C/c1ccc(Cl)cc1)O3` (stereo unspecified), the growth was 5.67% (active).
In the case of `Cc1ccc2c(-c3cc(-c4ccccc4)nc(N)c3C#N)cc(=O)oc2c1`, the growth is 100%.
Same read-out and setting: to `Cc1ncc(C(=O)Nc2ccc(CN3CCN(C)CC3)c(C(F)(F)F)c2)cc1C#Cc1ccc(N)nc1` belongs -71.1% (active).
The same measure, in the same setting: in the case of `COc1ccc(CN2c3ccccc3Sc3ccccc32)c(F)c1` it was 21.5%; in that of `COc1ccc(-c2ncnc3c2ncn3CC#CCCl)cc1`, 61.8%; in that of `COc1ccc(C(=O)C[C@]2(O)C(=O)Nc3c(Cl)ccc(Cl)c32)cc1`, 32.3%.
On the same count and under the same terms, in the case of `c1ccc2c(-c3nc(-c4c[nH]c5ccncc45)cs3)c[nH]c2c1` it was 17.1%; in that of `C=CCNc1ccc2c3c(cccc13)C(=O)N(N1C(=O)c3cccc4cccc(c34)C1=O)C2=O`, 94.1%.
With `N#Cc1c(-c2ccccc2)nc(SCC(=O)Nc2nc(-c3ccc(Cl)cc3)cs2)[nH]c1=O`, the growth was 89%.
Consider `COc1cc(C(=O)/C=C/c2c(Cl)nc3sccn23)cc(OC)c1OC`, for which the growth is 84.9%.
On the same count and under the same terms, to `COc1ccc(-c2cc(-c3ccc(Cl)cc3)c(C#N)c(=O)n2CCCCCC(=O)Nc2ccccc2N)cc1` belongs 7.69% (active).
With `COc1cccc(/C=C2\C=C(c3ccccc3)N(Cc3ccccc3)C2=O)c1`, the growth is 55.1%.
Still for that read-out and setting: to `CCOC(=O)c1cn2ncnc(Oc3ccc(NC(=O)NCCN(C)C)c(Cl)c3)c2c1C` belongs 65.8%; to `COc1ccc(N2C(=O)C(Oc3ccccc3)C2c2ccc(C)cc2)cc1` (stereo unspecified), 93%.
Consider `O=[N+]([O-])c1ccc(Cl)c(-c2cc(CCCCO)on2)c1`, for which the growth was 87.2%.
Still for that read-out and setting: in the case of `COc1cccc2nc3n(c12)C(c1c(F)cccc1F)SC3` (stereo unspecified) it was 106%.
The same measure, in the same setting: to `Cc1ccc(S(=O)(=O)N/N=C/C2(c3ccccc3)CC2)cc1` belongs 92.6%.

For the origin of these results see PubChem BioAssay (NCI).
